High-throughput results: PubChem, National Center for Advancing Translational Sciences (NCATS)
TGFb SMAD3 inh: qHTS for Inhibitors of TGF-b. HepG2 CAGA-GFP TGF-b/SMAD3 reporter, GFP fluorescence, 18 h; TGF-beta stimulated, 500 pg/mL final. Potency, µM (titrated, usually from 46.1 µM), actives largely listed as inhibitors. actives 1.2% (n = 410,000); also: nearly all actives have a fitted effect of over 65% in size
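Inhibition was scored as loss of TGF-beta-induced (500 pg/mL final, 18 hours, 37 degrees C) GFP in HEPG2 cells carrying a CAGA-GFP reporter, in DMEM with 1% FBS. Well GFP was summed per cell; Activity was normalised to unstimulated and stimulated DMSO wells, then concentration-response fitting.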
HepG2 tox: qHTS for Inhibitors of TGF-b: Cytotox Counterscreen | Potency, µM (highest dose often 46.1 µM), actives largely listed as cytotoxic | actives 0.76% (n = 410,000) | HepG2 CAGA-GFP viability, ATP luminescence, 18 h | AID 588856, 2011
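HepG2 CAGA-GFP cells (1000/well, DMEM with 1% FBS) received compound, then TGF-beta at 500 pg/mL final, and were incubated 18 hours at 37 degrees C. Viability was read by CellTiter-Glo luminescence. Media-only wells were set as complete cell-killing and DMSO as no toxicity.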
VP16 counter: VP16 counterscreen qHTS for inhibitors of ROR gamma transcriptional activity; Drosophila S2 Gal4-VP16 UAS-luciferase, luminescence, 20 h; Potency, µM (highest dose often 53.6 µM), hits mostly inhibitors; actives 3.5% (n = 310,000);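 also: Gal4-VP16 expression switched on by copper sulfate through the metallothionein promoter; nearly all actives have a fitted effect of over 50% in size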
S2 tox: Viability Counterscreen for Primary qHTS for Inhibitors of ATXN expression | actives 0.49% (n = 400,000) | S2 cells (HEK-293 line with an ATXN2-luciferase reporter) viability, CellTiter-Fluor protease fluorescence, 24 h | Potency, µM (highest dose often 56.7 µM), actives largely listed as cytotoxic; also: nearly all actives have a fitted effect of over 40% in size
RORg inh: qHTS for inhibitors of ROR gamma transcriptional activity; AID 2551, 2010; actives 5.4% (n = 310,000); Potency, µM (titrated, usually from 53.6 µM), most hits filed as inhibitors; Drosophila S2 Gal4-RORgamma UAS-luciferase reporter, 20 h; Nuclear receptor ROR-gamma (Mus musculus), P51450; also: nearly all actives have a fitted effect of over 60% in size
Target sequence (P51450 whole entry, looked up, the tested form may be a part): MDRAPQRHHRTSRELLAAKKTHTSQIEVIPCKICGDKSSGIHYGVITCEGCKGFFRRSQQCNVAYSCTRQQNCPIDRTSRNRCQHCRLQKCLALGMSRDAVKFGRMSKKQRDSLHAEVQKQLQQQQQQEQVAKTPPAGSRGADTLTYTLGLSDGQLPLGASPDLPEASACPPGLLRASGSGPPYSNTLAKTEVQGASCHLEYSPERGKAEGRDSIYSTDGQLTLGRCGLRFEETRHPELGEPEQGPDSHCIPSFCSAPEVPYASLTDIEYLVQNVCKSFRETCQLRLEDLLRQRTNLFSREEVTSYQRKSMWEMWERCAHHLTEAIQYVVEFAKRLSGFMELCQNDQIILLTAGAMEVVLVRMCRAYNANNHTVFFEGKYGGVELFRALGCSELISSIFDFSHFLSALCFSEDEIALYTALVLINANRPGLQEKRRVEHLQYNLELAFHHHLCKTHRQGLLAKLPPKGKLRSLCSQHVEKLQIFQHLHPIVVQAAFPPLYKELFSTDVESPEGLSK
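Luminescence from a UAS-regulated Photinus luciferase reporter in stably transfected Drosophila Schneider cells is measured; decreased signal marks ROR gamma inhibition. Fusion expression is induced by 700 uM copper sulfate for 20 hr.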
ATXN2 expr inh: Primary qHTS for Inhibitors of ATXN expression. HEK-293 ATXN2-luciferase reporter, luminescence, 24 h. Potency, µM (doses to about 57 µM), most hits filed as inhibitors. actives 0.72% (n = 360,000). AID 1745845, 2022; also: nearly all actives have a fitted effect of over 55% in size
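ATXN2-luciferase reporter cells (luciferase flanked by upstream and downstream ATXN2 gene portions) were treated 24 h at 37 °C with compounds at up to 57 uM. SteadyGlo luminescence gave expression; GF-AFC fluorescence gave viability.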
Hits are given with their value; . = inactive; ? = inconclusive; / = no result shown; [ ] = dose if it differs, or a comment. Only some compounds are listed: those with a hit (about 6.1% of all), similar ones and a draw of the others. Calls follow the shape of the dose curve; as a rule, active = well fitted curve in the direction sought with a large enough effect; inconclusive = small, poorly fitted or top-dose-only effect, or another doubt; inactive = no such curve, though single readings can be large; an effect the other way counts as inactive or inconclusive.

SMILES | TGFb SMAD3 inh | HepG2 tox | VP16 counter | S2 tox | RORg inh | ATXN2 expr inh
O=C1C(Nc2ccccc2)=C(N2CCCCC2)C(=O)c2ccccc21 | . | . | . | ? | . | .
O=C(N/N=C\C=C\c1ccc([N+](=O)[O-])o1)c1cccs1 | ? | . | 11µM | . | 7.9µM | .
CN(Cc1cnc2nc(N)nc(N)c2n1)c1ccc(C(=O)NC(CCC(=O)O)C(=O)O)cc1 (centres undefined) | . | 0.282µM | . | . | . | ?
CC(C)CC1C(=O)N(Cc2cn(CCC3OCCO3)nn2)CCS(=O)(=O)N1Cc1ccc(-c2cccc(CO)c2)cc1 (centres undefined) | . | . | / | . | / | .
Cc1nc(C2CCCCC2)c(-c2ccc(S(N)(=O)=O)c(F)c2)o1 | / | / | / | . | / | .
Cc1ccc(/C=N/N=C2/NC(=O)CS2)o1 | . | . | ? | ? | 13µM | .
COc1cc2c3nnc(-c4ccc(F)cc4)c-3cn(Cc3ccccc3)c2cc1OC | . | . | 7.1µM | . | 11µM | 16µM
COc1cc(OC)c(C=CC(=O)c2ccccc2O)c(OC)c1 | . | . | / | ? | / | .
c1ccc(C(NCCNC(c2ccccc2)c2ccccc2)c2ccccc2)cc1 | ? | . | ? | . | 13µM | .
O=C(Nc1ccc2c3c(cccc13)CC2)c1ccccc1 | . | . | / | . | / | /
O=C1[C@H]2[C@H]3[C@H](O)[C@H](O)C/C(=N/OC[C@@H](O)COCc4ccco4)[C@@H]3CC[C@@H]2C(=O)N1Cc1ccccc1 | / | / | .[10 µM] | / | .[10 µM] | /
CCC(=O)NCCc1nc2ccccc2n1Cc1ccc(C)cc1 | . | . | . | . | . | .
COc1cccc(C(=O)Nc2cccc(C(=O)OCc3cc(=O)n4c(C)csc4n3)c2)c1 | . | . | / | / | / | /
S=C(NCc1cccs1)Nc1cccc(Cl)c1Cl | . | . | 8.9µM | ? | 10µM | .
CC(C)CC(N)c1csc(NC(=O)c2cc(C(C)(C)C)nn2Cc2ccccc2)n1 (centres undefined) | ? | 11µM | / | / | / | ?
CC(C)Oc1ccc(CNC(=O)C2CCCCN2S(=O)(=O)c2ccc(F)cc2)cc1 (centres undefined) | ? | . | / | . | / | .
CC(=O)/C(=N\Nc1cccc(Cl)c1)Sc1nnc(-c2ccccc2)n1-c1ccccc1 | ? | . | 11µM | . | 10µM | .
CC(C)N(Cc1nc(-c2ccc3c(c2)OCO3)no1)Cc1nccn1C | . | . | . | . | 14µM | /
Cc1cc(NC(=O)c2cccn2-c2nnc(N3CCCCC3)s2)ccc1Br | 8.9µM | . | / | / | / | /
CCOc1cc(NC(=S)NCC2CCCO2)c(OCC)cc1NC(=O)c1ccc(OC)cc1 (centres undefined) | . | . | 10µM | . | 11µM | .
CCn1ccnc1CN(C)Cc1cn(-c2ccccc2)nc1-c1ccc(OC)cc1F | . | . | ? | . | 3.5µM | .
Cc1ccccc1CN1CCCOCCS1(=O)=O | . | . | . | . | . | .
C(#Cc1ccccc1)C[N+]1(CC#Cc2cccc3ccccc23)CCCC1 | ? | . | 16µM | . | . | ?
CNc1ccc(/C=C2\C=Cc3ccccc32)cc1Cl | ? | . | / | / | / | /
CC(=Cc1ccccc1)C(=O)c1ccccc1 | . | . | / | . | / | /
SMILES | TGFb SMAD3 inh | HepG2 tox | VP16 counter | S2 tox | RORg inh | ATXN2 expr inh
COc1ccc(-c2cn3c(C)c(C(=O)Nc4ccncc4)sc3n2)cc1 | . | . | 12.6µM | . | . | .
O=C(N/N=C/c1ccco1)/C(=C/c1cccc([N+](=O)[O-])c1)NC(=O)c1ccccc1 | ? | . | . | . | . | .
COc1cc(OC)cc(-c2cc3nc(C)c(CCC(=O)NCc4ccccc4)c(C)n3n2)c1 | . | . | ? | ? | ? | 8.91µM
C[C@H](NC(=O)c1nc[nH]c1C(=O)N[C@@H](CCCCNC(=O)OC(C)(C)C)C(=O)OC(C)(C)C)c1ccccc1 | ? | . | 11µM | ? | 5.6µM | ?
COc1ccc(CC(N)c2csc(Nc3ccc(C(=O)c4ccccc4)cc3)n2)cc1 (centres undefined) | ? | . | / | ? | / | 35µM
CCCOC(=O)c1ccc(OCC(O)Cn2c(C)nc3ccccc32)cc1 (centres undefined) | . | . | 3.16µM | ? | ? | .
NC(=S)NN=C1c2ccccc2-c2ccccc21 | 6.31µM | . | 3.98µM | 1.41µM | 1.26µM | /
COc1ccc(C=CC(C)=NNC(=O)c2ccncc2)cc1 | . | . | / | ? | / | ?
CC(=O)N1c2c(cc(Br)cc2S(=O)(=O)N2CCN(c3cccc(Cl)c3)CC2)CC1C (centres undefined) | ? | . | / | . | / | .
CCNC(=S)N/N=C/c1cc(Br)cc(Br)c1OC | . | . | 2.51µM | . | 1.12µM | .
Cc1cccc(-n2cc(CN3CCN(Cc4nccn4C)CC3)c(-c3cccc(F)c3)n2)c1 | ? | . | ? | ? | 11µM | /
